GLS inhibitor: blocks human kidney-isoform glutaminase activity | O94925 | GLS enzymatic activity, qHTS titration | AID 624170 | 410,000 tested, 0.21% active | Potency, µM (doses to about 45.5 µM), inactives show top-dose activity change, negative = inhibition, most hits filed as inhibitors; note: potency is the fitted concentration of half-maximal effect; % is set by controls: 0 for no effect and ±100 for the full control effect
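Compounds were pin-transferred onto hKGA, after which L-glutamine (1 mM solution) and a detection mix of glutamate oxidase, HRP and Amplex Red were added. Initial and 30 min RT fluorescence reads were collected.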
TrxR1 inh: rat TrxR1 inhibition; recombinant rTrxR1, NADPH fluorescence consumption, selenite substrate; 390,000 tested, 1% active; AID 588453; O89049; Potency, µM (titrated, usually from 114 µM), without a hit: top-dose activity change, negative = inhibition, most hits filed as inhibitors; note: potency is the fitted concentration of half-maximal effect; % is set by controls: 0 for no effect and ±100 for the full control effect; nearly all actives have a fitted effect of over 65% in size
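Rat TrxR1 (90 nM in the dispensed reagent) was pre-reduced with 400 uM NADPH for 5 min at room temperature, then incubated with compound for 15 min. After 400 uM selenite was added, NADPH fluorescence (Ex 340/Em 450 nm) was followed for 8 min.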
TrxR1 substrate: rat thioredoxin reductase 1 substrate activity. purified TrxR1 substrate turnover, NADPH consumption readout. Potency, µM (doses to about 114 µM), without a hit: at the top dose activity change, negative = substrate turnover. 390,000 tested, 0.01% active. AID 588456; note: potency is the fitted concentration of half-maximal effect; % is set by controls: 0 for no effect and ±100 for the full control effect; nearly all actives have a fitted effect of over 50% in size
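Rat TrxR1, dispensed at 90 nM, was prereduced with 400 uM NADPH (final) for 5 min at ~22 deg C, then incubated with compound 15 min before 400 uM selenite. A first-read NADPH fluorescence drop versus no-compound background flagged substrates.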
mIDH1 inhibitor: inhibitors of human mutant IDH1 R132H; O75874; 390,000 tested, 0.093% active; AID 602179; IDH1-R132H enzyme, NADPH consumption, diaphorase/resazurin fluorescence; Potency, µM (titrated, usually from 76.6 µM), inactives show at the top dose activity change, negative = inhibition, most hits filed as inhibitors; note: potency is the fitted concentration of half-maximal effect; % is set by controls: 0 for no effect and ±100 for the full control effect; nearly all actives have a fitted effect of over 65% in size
Target sequence (O75874 whole entry R132H, stated change not applied): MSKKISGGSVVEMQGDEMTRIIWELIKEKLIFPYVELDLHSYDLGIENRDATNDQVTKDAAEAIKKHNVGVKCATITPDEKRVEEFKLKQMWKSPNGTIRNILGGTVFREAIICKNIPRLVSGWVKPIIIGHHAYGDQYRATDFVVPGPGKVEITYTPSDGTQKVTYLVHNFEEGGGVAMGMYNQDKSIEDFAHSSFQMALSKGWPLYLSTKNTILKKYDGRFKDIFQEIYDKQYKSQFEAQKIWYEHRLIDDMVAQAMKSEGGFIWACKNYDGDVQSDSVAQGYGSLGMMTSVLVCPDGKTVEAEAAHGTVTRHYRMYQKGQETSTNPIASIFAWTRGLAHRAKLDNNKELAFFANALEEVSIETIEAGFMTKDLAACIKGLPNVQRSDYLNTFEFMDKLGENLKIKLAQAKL
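IDH1-R132H (0.5 ug/mL dispensed) in pH 7.5 Tris buffer was preincubated 30 min with compound, then given a substrate mix of 0.016 mM NADPH and 2 mM alpha-KG for 80 min at room temperature; remaining NADPH was read by diaphorase/resazurin fluorescence.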
Resorufin autofl: counter-screen for mutant IDH1 inhibitors: fluorescence interference | shares compounds with mIDH1 inhibitor | Resorufin detection reagent fluorescence interference, cell-free | inhibition of signal, % at 51.2 µM | 750 tested, under 10 active;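 note: 0% = wells with normal resorufin and full inhibition = wells lacking resorufin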
WT IDH1 inh: wild-type IDH1 (human) inhibition counterscreen. shares compounds with mIDH1 inhibitor. WT IDH1 enzyme, NADPH diaphorase/resazurin fluorescence. Potency, µM (highest dose often 115 µM), for the others: top-dose activity change, negative = inhibition, most hits filed as inhibitors. 750 tested, 9% active. AID 623995;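 note: potency is the fitted concentration of half-maximal effect; 0% = full WT IDH1 enzyme control and full inhibition = no enzyme wells; nearly all actives have a fitted effect of over 55% in size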
Target sequence (O75874 whole entry, looked up): as the sequence (O75874 whole entry R132H, stated change not applied) above, with H132R counted along it
mIDH1 confirm: mutant IDH1 (human) inhibition, confirmed; shares compounds with mIDH1 inhibitor; IDH1 R132H enzyme, NADPH diaphorase/resazurin fluorescence; Potency, µM (top dose mostly 76.6 µM), for the others: top-dose activity change, negative = inhibition, most hits filed as inhibitors; 750 tested, 83% active; note: potency is the fitted concentration of half-maximal effect; nearly all actives have a fitted effect of over 50% in size
* hit, by the source's call; [ ] = dose if it differs, or a comment. Most compounds without a hit are left out; they make up all but 1.2% or so of the library. Calls come from the whole dose curve; as a rule, active = well fitted curve in the direction sought with a large enough effect; inconclusive = small, poorly fitted or top-dose-only effect, or another doubt; inactive = no such curve, though single readings can be large; an effect the other way counts as inactive or inconclusive.

What do the screens show for `COC(=O)c1cnn(-c2nc(OC)cc(OC)n2)c1C`?
GLS inhibitor: -3.8%; TrxR1 inh: 0.1%; TrxR1 substrate: -4.8%; mIDH1 inhibitor: -0.6%

How did Cc1c(Br)cnc2ccccc12 do in these assays?
TrxR1 inh: inconclusive; TrxR1 substrate: -16.3%

How did CN1CCC(N(Cc2cccs2)c2ccccc2)CC1 do in these assays?
GLS inhibitor: 13.0%

Results for COc1cccc(N=NC2C(=O)N(C(N)=S)N=C2C)c1 (stereo not drawn) ?
GLS inhibitor: 1.5%; TrxR1 inh: -19.7%[57.1 µM]; TrxR1 substrate: 1.6%[57.1 µM]; mIDH1 inhibitor: inconclusive; Resorufin autofl: 2.5; WT IDH1 inh: 1.5%; mIDH1 confirm: -7.8%

What do the screens show for `CCOC(=O)c1cc(-c2cccs2)nc2c1c(C)nn2-c1ccccn1`?
GLS inhibitor: 2.1%; TrxR1 inh: 27.7%[57.1 µM]; TrxR1 substrate: 18.6%[57.1 µM]; mIDH1 inhibitor: 14.7µM*; Resorufin autofl: -1.6; WT IDH1 inh: 0.8%; mIDH1 confirm: 20µM*

How did COc1ccc(OC)c(CNC(=O)c2ccc(Sc3ccc(Cl)cc3)c(NC(C)=O)c2)c1 do in these assays?
GLS inhibitor: 3.2%; TrxR1 inh: 27.4%[57.1 µM]; TrxR1 substrate: 4.1%[57.1 µM]; mIDH1 inhibitor: -14.0%

Results for COc1ccc(/C=C/C(=O)NC(=S)Nc2ccc(S(=O)(=O)Nc3cc(OC)ncn3)cc2)cc1 ?
GLS inhibitor: -3.4%; TrxR1 inh: -31.4%[57.1 µM]; TrxR1 substrate: -1.5%[57.1 µM]; mIDH1 inhibitor: inconclusive; Resorufin autofl: 7.3; WT IDH1 inh: 39.8µM*; mIDH1 confirm: 5.01µM*

Results for COCCN1C(=O)/C(=C/c2ccc(OCc3ccc(C(=O)O)cc3)c(OC)c2)SC1=Nc1ccccc1 ?
GLS inhibitor: 23.7%; TrxR1 inh: -23.0%; TrxR1 substrate: -13.4%; mIDH1 inhibitor: 20.7µM*; Resorufin autofl: -1.3; WT IDH1 inh: 79.4µM*; mIDH1 confirm: 10µM*

What do the screens show for `COc1ccccc1-c1noc(CSc2nnc(Cc3ccccc3)n2-c2ccc(C)c(C)c2)n1`?
GLS inhibitor: 3.0%; TrxR1 inh: 11.3%; TrxR1 substrate: 2.9%; mIDH1 inhibitor: inconclusive; Resorufin autofl: -4.0; WT IDH1 inh: 5.2%; mIDH1 confirm: inconclusive

How did O=C(c1ccoc1)N1CCC2(CC1)Oc1ccc(Cl)cc1C(=O)C21CC(c2ccc(Cl)cc2)=NO1 (stereo not drawn) do in these assays?
GLS inhibitor: 0.1%; TrxR1 inh: -2.5%; TrxR1 substrate: -1.0%; mIDH1 inhibitor: -5.7%

Results for O=C(NC(=S)Nc1ccccc1)c1ccc(Br)o1 ?
GLS inhibitor: 1.7%; TrxR1 inh: -15.5%; TrxR1 substrate: -0.6%; mIDH1 inhibitor: -7.4%

What do the screens show for `COC(=O)c1ccc(C2c3c(-c4ccccc4O)n[nH]c3C(=O)N2Cc2cccnc2)cc1` (stereo not drawn)?
GLS inhibitor: 0.6%; TrxR1 inh: 6.2%; TrxR1 substrate: -4.4%; mIDH1 inhibitor: inconclusive; Resorufin autofl: 4.8; WT IDH1 inh: 0.4%; mIDH1 confirm: 39.8µM*

Results for COc1cc2nc(NC(=O)c3ccc(S(=O)(=O)N4CCCC4)cc3)sc2cc1OC ?
GLS inhibitor: -2.0%; TrxR1 inh: 39.9%[57.1 µM]; TrxR1 substrate: 5.9%[57.1 µM]; mIDH1 inhibitor: 6.6%

What do the screens show for `Cc1nc([N+](=O)[O-])c(N2CCN(Cc3ccccc3)CC2)n1Cc1ccccc1`?
GLS inhibitor: 1.7%; TrxR1 inh: -1.3%; TrxR1 substrate: -2.8%; mIDH1 inhibitor: -3.1%

Results for COc1cc(/C=C2\SC(=Nc3ccccc3)N(Cc3ccco3)C2=O)ccc1OC(C)C(=O)O (stereo not drawn) ?
GLS inhibitor: 78.7%; TrxR1 inh: -30.5%; TrxR1 substrate: -16.7%; mIDH1 inhibitor: -5.3%

Results for NS(=O)(=O)c1ccc(N2N=C(c3ccc(Br)cc3)CC2c2ccc(F)cc2)cc1 (stereo not drawn) ?
GLS inhibitor: 0.2%; TrxR1 inh: 94.5%[57.1 µM]; TrxR1 substrate: 400.0%[57.1 µM]; mIDH1 inhibitor: inconclusive; Resorufin autofl: 0.2; WT IDH1 inh: 2.0%; mIDH1 confirm: inconclusive

How did OCCN(CCO)c1ccc(C(c2ccccc2Cl)c2ccc(N(CCO)CCO)cc2Cl)c(Cl)c1 do in these assays?
GLS inhibitor: -5.3%; TrxR1 inh: 13.0%; TrxR1 substrate: 3.1%; mIDH1 inhibitor: 18.5µM*; Resorufin autofl: 5.4; WT IDH1 inh: 39.8µM*; mIDH1 confirm: 12.6µM*

What do the screens show for `CCOC(=O)N1CCC2(CC1)C(C#N)=C(N)Oc1n[nH]c(CSc3ccc(C)cc3)c12`?
GLS inhibitor: 26.6%; TrxR1 inh: -17.4%; TrxR1 substrate: -9.3%; mIDH1 inhibitor: inconclusive; Resorufin autofl: 3.9; WT IDH1 inh: -0.1%; mIDH1 confirm: 28.2µM*

Results for CC(C)(C)[C@@H]1C=C(C(=O)Nc2ccccc2)O[C@H](OCc2ccc(CO)cc2)C1 ?
GLS inhibitor: 0.4%; TrxR1 inh: 16.3%[57.1 µM]; TrxR1 substrate: -8.3%; mIDH1 inhibitor: 44.7µM*; Resorufin autofl: -6.8; WT IDH1 inh: -4.6%; mIDH1 confirm: 25.1µM*

What do the screens show for `CC(=O)C1=C(c2ccccc2)N(C(C)=O)n2c(C)nnc2S1`?
GLS inhibitor: -9.7%; TrxR1 inh: 7.2%; TrxR1 substrate: 10.6%; mIDH1 inhibitor: 29.3µM*; Resorufin autofl: -5.5; WT IDH1 inh: -130.3%; mIDH1 confirm: 6.31µM*

How did CCn1c2ccccc2c2cc(/C=N/n3c(-c4cc(C)[nH]n4)n[nH]c3=S)ccc21 do in these assays?
GLS inhibitor: inconclusive; TrxR1 inh: 19.0%[11.4 µM]; TrxR1 substrate: 4.2%[57.1 µM]; mIDH1 inhibitor: inconclusive; Resorufin autofl: -7.9; WT IDH1 inh: -2.2%; mIDH1 confirm: 14.1µM*

What do the screens show for `CC(C)c1ccc(NC(=O)C(c2ccccc2)N(Cc2ccco2)C(=O)CC2NC(=O)NC2=O)cc1` (stereo not drawn)?
GLS inhibitor: 4.8%; TrxR1 inh: 28.7%[57.1 µM]; TrxR1 substrate: 8.5%[57.1 µM]; mIDH1 inhibitor: inconclusive; Resorufin autofl: -3.9; WT IDH1 inh: 4.9%; mIDH1 confirm: inconclusive

How did O=C(Nc1ccccc1C(F)(F)F)C1CCN(S(=O)(=O)Cc2ccccc2)CC1 do in these assays?
GLS inhibitor: 5.6%; TrxR1 inh: 15.8%; TrxR1 substrate: -0.8%; mIDH1 inhibitor: -7.8%

High-throughput results as filed in PubChem BioAssay.
